High-throughput results from PubChem.
This excerpt belongs to a sample that is enriched for hits.
Chlamy TAG: algal TAG accumulation induction | Chlamydomonas reinhardtii TAG, Nile Red fluorescence, 72 h | calls only at 10 µM (by protocol) | 44,000 compounds, 0.84% hits | AID 1159537; call rule not given here;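 further: hits raise Nile Red signal meaning more stored TAG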
Active calls of the source: *.

Screening CN1CCN(CCCCOc2ccc(C(=O)c3ccccc3)cc2)CC1 returned Chlamy TAG inactive.
Screening N#Cc1c(-n2ncnc2-c2cccnc2)sc2c1CCCCC2 returned Chlamy TAG active.
For COc1ccc(C(=O)CSc2nc3sc(C)c(C)c3c(=O)[nH]2)cc1 the results were Chlamy TAG inactive.
For Nc1ncc(Cc2ccccc2Cl)s1 the results were Chlamy TAG inactive.
Screening CC(CNC(=O)c1ccc(F)cc1)CN(C)C (configuration not stated) returned Chlamy TAG inactive.
For CCCCOc1ccc(CN2CCN(c3ccc([N+](=O)[O-])cc3)CC2)cc1 the results were Chlamy TAG active.
Screening O=C(CSc1nnc(-c2cccnc2)n1-c1ccccc1)Nc1ccc(Cl)c(Cl)c1 returned Chlamy TAG inactive.
Screening COc1cccc(CN2CCN(C(=O)C(c3ccccc3)c3ccccc3)CC2)c1OC returned Chlamy TAG inactive.
Screening CC1CCC(N2CCN(c3ncccn3)CC2)C1 (configuration not stated) returned Chlamy TAG inactive.
For Clc1ccc(OCCCN2CCOCC2)cc1 the results were Chlamy TAG inactive.
Screening CCOc1ccc(N(C(C)C(=O)Nc2ccc(F)cc2)S(C)(=O)=O)cc1 (configuration not stated) returned Chlamy TAG inactive.
For CCOc1ccc(C(=O)NCCNC(=O)c2ccc(OCC)cc2)cc1 the results were Chlamy TAG active.
CCOc1ccc(C(=O)NCCC(=O)O)cc1 was read as Chlamy TAG inactive.
Screening CS(=O)(=O)N1CCN(c2ccc([N+](=O)[O-])c(NCCc3ccccc3)c2)CC1 returned Chlamy TAG inactive.
`CN1CCC(N(C)Cc2cccc([N+](=O)[O-])c2)CC1` gave Chlamy TAG inactive.
Screening COc1cc(OC)cc(C(=O)N2CCN(c3ccccn3)CC2)c1 returned Chlamy TAG inactive.
`Clc1cccc(CN2CCC(N3CCCCCC3)CC2)c1` gave Chlamy TAG inactive.
`NC(=O)C1CCN(CC2CC=CCC2)CC1` (configuration not stated) gave Chlamy TAG inactive.
`O=C(NC1CCCCCC1)c1ccc([N+](=O)[O-])cc1` gave Chlamy TAG inactive.
Screening COc1ccc(Br)cc1CN1CCC(N2CCCCC2)CC1 returned Chlamy TAG inactive.
For O=C(O)c1ccc(CN2CCCC(CO)C2)cc1 (configuration not stated) the results were Chlamy TAG inactive.
For COc1ccccc1OCCOc1ccccc1Br the results were Chlamy TAG inactive.
Cc1ccccc1OCCCN1CCOCC1 was read as Chlamy TAG inactive.
For COc1cc([N+](=O)[O-])cc(CN2CCN(C/C=C/c3ccccc3)CC2)c1O the results were Chlamy TAG inactive.
For CN(C)c1ccc(CN2CCCC2)cc1 the results were Chlamy TAG inactive.
CCc1ccc(OCCOCCN2CCOCC2)cc1 was read as Chlamy TAG active.
Cc1ccc(OCCCCN2CCCC2)c(Br)c1 was read as Chlamy TAG active.
Screening CC(=O)N1CCN(C2CCCCCC2)CC1 returned Chlamy TAG inactive.
Screening COc1cc(C)nc(NCc2ccccc2)n1 returned Chlamy TAG active.
For O=C(Nc1cccc(F)c1)c1ccccc1N(Cc1ccccc1)S(=O)(=O)c1ccccc1 the results were Chlamy TAG inactive.
O=C(c1cc(Cl)ccc1Cl)n1cccn1 was read as Chlamy TAG inactive.
`CCOc1ccccc1NC(=O)COc1ccc(Br)cc1Cl` gave Chlamy TAG inactive.
Cc1ccc(OCCCCN2CCCCC2)c(C)c1 was read as Chlamy TAG active.
Screening O=C(Nc1ccc2[nH]c(=O)[nH]c2c1)c1ncn[nH]1 returned Chlamy TAG inactive.
Screening Cc1ccc(NC(=O)CSc2nnc(-c3ccc(Cl)cc3Cl)n2N)c(C)c1 returned Chlamy TAG active.
For Clc1ccc(OCCN2CCOCC2)c(Br)c1 the results were Chlamy TAG inactive.
For O=S(=O)(c1ccc(F)cc1)N1CCCN(S(=O)(=O)c2ccc(F)cc2)CC1 the results were Chlamy TAG inactive.
CC1CCN(S(=O)(=O)c2ccc(Cl)c(C(=O)Nc3cccc([N+](=O)[O-])c3)c2)CC1 was read as Chlamy TAG inactive.
`Clc1ccc(OCCCCN2CCCC2)c(Br)c1` gave Chlamy TAG active.
C=CCNC(=O)C(C)N(c1ccc(OCC)cc1)S(C)(=O)=O (configuration not stated) was read as Chlamy TAG active.
For Cn1c(C(O)c2cc(C(C)(C)C)c(O)c(C(C)(C)C)c2)nc2ccccc21 (configuration not stated) the results were Chlamy TAG inactive.
For Clc1ccc(Cl)c(SCCc2ccccn2)c1 the results were Chlamy TAG inactive.
For Cc1ccc(C(=O)NCC(O)c2ccccc2)cc1 (configuration not stated) the results were Chlamy TAG inactive.
